Here are results for 50 compounds from PubChem BioAssay AID463173 (ICCB-Longwood Screening Facility, Harvard Medical School, 2010).

About 4,300 (8.3%) of roughly 52,000 compounds were called active. What follows is part of a selection rich in actives, with near analogues and random picks from the rest. Unmarked numbers belong to inactive results. No stated cut-off is given here; in the data, active means survival mostly below about 52% (no sharp cut-off); inactive means mostly above about 56%.

This experiment deals with DeltatarO mutant. Description: growth inhibition of S. aureus wild type versus tarO mutant, primary screen, teichoic acid synthesis inhibitors, RN4220, OD600 (AID 463173). The note with it: OD600, 18 h, stronger effect = lower value, screened at 18.75 µg/mL (by protocol).
For `COCCCNC(=O)c1nn(C)c2c1CS(=O)(=O)c1ccccc1-2`, the survival was 99%. Regarding `CCOc1ccc(NC(=O)C2CCN(C(=O)N3CC(C)Oc4ccc(Cl)cc43)CC2)cc1` (stereo not given), the survival is 100%. As for `Cc1ccc(N2CC(NC(=O)c3ccc(Br)o3)CC2=O)cc1C` (stereo not given), the figure is 37% (active).

For the compound `CCCC(C(=O)NC1CCCC1)N(C(=O)Cn1nnc(-c2ccc(C)o2)n1)c1ccccc1` (stereo not given), the survival is 89%. In the case of `O=C(NCCc1ccccc1)c1ccc2c(c1)N(Cc1ccc(F)cc1)C(=O)c1ccccc1S2`, the survival was 99%. As for `COc1ccc(-n2nc(C(=O)N3CCCC(C)C3)c3c4ccccc4n(C)c3c2=O)cc1` (stereo not given), the figure is 74%; as for `CCS(=O)(=O)N1CCc2cc(C(=O)Nc3cc(Cl)ccc3C)ccc21`, 72%. On to `O=C(CN1C(=O)COc2ccc(S(=O)(=O)N3CCCC3)cc21)N1CCN(c2ccc(F)cc2)CC1`, for which the survival was 80%. In the case of `Cc1cc(Cl)ccc1-n1c(CCC(=O)O)ccc1-c1cccs1`, the survival was 47% (active). For the compound `COc1ccc(-n2c3c(cc(-c4nc(-c5ccc(C)cc5)cs4)c2=O)C(=O)CC(C)(C)C3)cc1`, the survival is 54%. Regarding `Cc1ccn2c(Nc3ccccc3C)c(-c3ccccc3)nc2c1`, the survival was 0% (active). Turning to `CC(C)CN(CC(C)C)c1nc(-c2ccc(Cl)cc2)nc2ccccc12`, the survival was -1% (active).

Turning to `O=C(Nc1ccc2nc(SCC(=O)N3CCOCC3)sc2c1)c1ccc(Br)cc1`, the survival is 83%.

For the compound `O=C(Nc1cc(-c2nc3cc(Cl)ccc3o2)ccc1Cl)c1cccc2ccccc12`, the survival was 44% (active). As to `COc1ccccc1OCCCCn1c(C2CC(=O)N(c3ccccc3Cl)C2)nc2ccccc21` (stereo not given), the survival is 61%. As for `C=Cc1ccc(Cn2c(C(=O)O)c(CNCCc3ccccc3)c3ccc(C)cc32)cc1`, the survival is 92%. As to `Cc1nc2cc(-c3ccccc3)nn2c(C)c1CCC(=O)NCCc1ccccc1`, the survival was 54%. Regarding `Cc1cc2c(cc1S(=O)(=O)N(CCN(C)C)Cc1ccccc1)OCC(=O)N2`, the survival is 102%.

As for `CCC(=O)Oc1cc(C(C)(C)C)cc2cc(-c3nc(-c4ccc(OC)cc4OC)no3)c(=O)oc12`, the survival was 89%. Turning to `CN(CCCNC(=O)Cn1ncc2c([nH]c3ccccc32)c1=O)Cc1ccccc1`, the survival was 100%. As to `CCN(C(=O)CSc1nc2ccccc2n1CC(=O)N1CCCC(C)C1)c1ccccc1` (stereo not given), the survival was 109%. For the compound `CCCCC(=O)OC1=C(C(=O)c2ccccc2)N(CCC)S(=O)(=O)c2ccccc21`, the survival is 18% (active). On to `COc1ccccc1NC(=O)C1=C(C)Nc2ncnn2C1c1cccn1C` (stereo not given), for which the survival is 8% (active). In the case of `CC(C)c1ccc(NC2=NCC(=O)N2Cc2ccccc2)cc1`, the survival was 87%. As to `COc1cccc(NC(=O)c2oc3ccccc3c2C)c1`, the survival is 106%. As for `Cc1cc(C)cc(OC(=O)c2cc(-c3ccc(Cl)cc3)on2)c1`, the figure is 94%. With `Cc1ccc(-n2c(C)cc(/C=C(\C#N)C(=O)Nc3ccc(C)c(C)c3)c2C)cc1`, the survival is 48%. For `COc1ccc(CC(=O)NCc2ccc3c(c2)CCN3C(=O)c2ccc(Cl)cc2)cc1OC`, the survival is 86%.

With `CCc1nnc2c3ccccc3nc(Nc3cc(C)cc(C)c3)n12`, the survival is 26% (active).

For the compound `Cn1nnc(C(O)CNCc2ccc(F)cc2)n1` (stereo not given), the survival was 105%. Take `Cc1c(C=Nc2ccc(Cl)cc2)c(O)n(C)c(=O)c1C#N`: the survival is 74%.

For the compound `CCOc1ccccc1NC(=O)CSc1ncc2c(n1)-c1ccccc1N(CC)S2(=O)=O`, the survival was 92%.

Regarding `COc1ccc(-c2nc(CSCC(=O)N3CCN(c4cccc(C)c4C)CC3)c(C)o2)cc1OC`, the survival was 49%.

As to `Cc1cc(=O)[nH]c2nnc(SCC(=O)Nc3ccc(OC(F)(F)F)cc3)n12`, the survival was 74%.

For the compound `COc1ccccc1NC(=O)c1sc2cccc(Cl)c2c1Cl`, the survival was 64%.

As to `Cc1ccc(NC(=O)c2c(C(=O)Nc3ccccc3)sc3nc(C)cc(=O)n23)cc1`, the survival was 59%. As to `CCOc1ccc(CNC(=O)c2nn(-c3ccc(OC)cc3)c(=O)c3c2c2ccccc2n3C)cc1`, the survival is 101%.

For the compound `COCCOC(=O)c1c(-c2ccccc2)c(-c2ccccc2)nn(C)c1=O`, the survival is 65%. As for `CCOC(=O)Cc1cc(=O)[nH]c(/N=C(\N)Nc2ccc3ccccc3c2)n1`, the survival is 98%. In the case of `CCOC(=O)Cc1csc(NC(=O)CSc2nc3c(C)c(C)ccc3cc2C#N)n1`, the survival was 78%. Turning to `CCOC(=O)c1c(NC(=O)c2cc(CC)on2)sc(C(C)=O)c1C`, the survival is 52%. In the case of `CCCN(CCC)C(=O)CSc1nc2sc3c(c2c(=O)n1-c1ccccc1)CCN(C(C)=O)C3`, the survival is 178%. Turning to `Cc1ccc(C(=O)Nc2cccc(-c3nc4ccccc4o3)c2)c(Cl)c1`, the survival was 53%. Consider `CCc1ccc2occ(CC(=O)Nc3c(C(=O)Nc4ccc(OC)cc4)oc4ccccc34)c2c1`, for which the survival was 84%.

Consider `COc1ccc(Cl)cc1NC(=O)CSc1nc2ccccc2nc1N1CCCCC1`, for which the survival was 27% (active). Consider `O=C1Nc2ccccc2C1=Nc1ccc(Br)cc1`, for which the survival is 74%. `CC1=C(C(=O)OC2CCCCCC2)C(c2cccc(F)c2F)CC(=O)N1` (stereo not given): the survival is 128%.

With `Cc1cc(Br)ccc1NC(=O)C1CCN(S(=O)(=O)c2cccc3nsnc23)CC1`, the survival is 115%. Under `O=C1CC(C(=O)NCc2ccco2)C2(CCCCC2)O1` (stereo not given) stands 85%; under `CCc1ccc(OCCn2c(C3CC(=O)N(Cc4ccc(F)cc4)C3)nc3ccccc32)cc1` (stereo not given), 3% (active).
